Positions count from the first letter of the chain named. The full ranking holds about 24,000 sequences; the median of “enrichment r” is about 0.99, and the highest 2% start at about 3.7. The entries come from a sample that favours the highest values as a whole.

First the molecules themselves.
T1: UNK ZnF1-3 (human, UniProt Q9C0B0 31-174)
T1 sequence: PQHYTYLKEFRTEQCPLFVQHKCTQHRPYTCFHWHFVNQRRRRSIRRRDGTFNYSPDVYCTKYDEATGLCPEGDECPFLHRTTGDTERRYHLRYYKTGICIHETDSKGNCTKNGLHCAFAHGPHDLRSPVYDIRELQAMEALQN

B1: chr8:72542918:72542919:-_ENSMUSG00000031858_ENSMUST00000050561|mus_mus|FALSE|FALSE (ssRNA)
RNA: GGGAGUUCUACAGUCCGACGAUCAGCUAUCAAGCCAAGAGGAGCUGAGCUGGUCCCAUAACUGUCCUCCAUGGGAAAGCUAAAUAGCUGCCAGGAAGGAACCCUCUCAUUCAGGUCCAAUGGGACUUCUGCCUGAUGCUUAGGCAACAGAGGAUUGAGCAUCA
B2: chr7:141441981:141441982:+_ENSG00000106028_ENST00000265304|hu_mus|hu_hu_hu_mus_False|8_88 (ssRNA)
RNA: GGGAGUUCUACAGUCCGACGAUCCUCAUGUCUUACAAACUGACGAAGUACCUGUAACACAGGUCUUCGAAACAUGGCUUCUGUUUUUCUUACAACCUAAUCUUUAGGCUUUUCCUAAAGGAAAGAAUAACCCGAGCAAAAUGACAACAGAGGAUUGAGCAUCA
B3: chr5:159492046:159492047:+_ENSG00000113312_ENST00000231238|hu_hu|FALSE|FALSE (ssRNA)
RNA: GGGAGUUCUACAGUCCGACGAUCAGUCAGCUUGUAAAGCUUUUGUUAUCUUUGUUAUCUGUUAUUAUUUGGAUUUUGAACGAAAUUGAUGGAGUACGAGCCGGUAGAGGAAUCCUGUUUGAUCUGGAAAUUUUCCGUGGAGAGCAACAGAGGAUUGAGCAUCA
B4: chr7:54825262:54825263:-_ENSG00000132432_ENST00000352861|hu_hu|hu_hu_hu_mus_False|58_58 (ssRNA)
RNA: GGGAGUUCUACAGUCCGACGAUCCUGCCGGCUGGGCUCCACAAACUGCAUUACCUGAUCCAUGUUUGUUGGAUGGCACACCUAAAACGUAGAGACACGUAGCUCAGGAGAGAACCGAGCCCAACGGAACCGGAAGCUGGCAACCAACAGAGGAUUGAGCAUCA
B5: chr2:148701057:148701058:-_ENSG00000115947_ENST00000542387|hu_hu|FALSE|FALSE (ssRNA)
RNA: GGGAGUUCUACAGUCCGACGAUCUGACCGCAGGUUUUUGCUGAUAUUGAAAUGCUUCUGUAGUACUUCUUGCACACUUCUAUCUUCUGAGAGAUACUGAACAUUUUCAUUCCACUUCUCAGCAAAAACCUUGUCUGGAAACUCCAACAGAGGAUUGAGCAUCA
B6: chr15:59961163:59961164:-_ENSG00000140299_ENST00000607373|hu_mus|FALSE|FALSE (ssRNA)
RNA: GGGAGUUCUACAGUCCGACGAUCGCCGACAUACUCCAUGGGAACAAGCUCUGCCAGCUCGGCCAAGUUAAAGACGUAUCUGAUCUUCUGACUGAACUUUGAACUGAUAAAUGGUCGUGUAACAGCCAGAAGUGUUCGGAUAAACAACAGAGGAUUGAGCAUCA
B7: 6624775_6624895_1421_CDS_ENSMUSG00000041272_ENSMUST00000039987|mouse|control|control (ssRNA)
RNA: GGGAGUUCUACAGUCCGACGAUCGCUCGGAUGCAUGGCGGUGAGCUGAGGAGUCAUUCCUGGUUGUUGGUGAUAGUGAGAACUUAGGUACAGAGCUGAGUGGGCCUGGCUGGGCCCAUGGAAUACUGACGGCUUUGAGUUGACCAACAGAGGAUUGAGCAUCA
B8: chrX:35795285:35795286:-_ENSMUSG00000016534_ENSMUST00000061755|mus_mus|FALSE|FALSE (ssRNA)
RNA: GGGAGUUCUACAGUCCGACGAUCGAAAUUCAUCUCCCAUUCUGCAUAAAGGCAAGUACCCUUUGAAUCUGUCAAAUUAACUAUCAAUGCAUUGGACUGAACGGCUCCUAGGAACAGAAAGAUCAGGAUGAGCUUUGCGCCUUUCAACAGAGGAUUGAGCAUCA
B9: 74470573_74471800_972_CDS_ENSMUSG00000021577_ENSMUST00000022062|mouse|control|control (ssRNA)
RNA: GGGAGUUCUACAGUCCGACGAUCGUUGAUGAGAAUCCCCCCCUCUCCACGACACCCUUCUGUGAUGAGGCAGCCAGCACCGUAUAUACCUGUGGGGUGGAACUGAACAAAUUCUAAGUCCUGGCAAGGCAAACCAGCCCUAGUCAACAGAGGAUUGAGCAUCA
B10: chr1:109605286:109605287:-_ENSG00000197780_ENST00000461096|hu_mus|hu_hu_hu_mus_True|18_98 (ssRNA)
RNA: GGGAGUUCUACAGUCCGACGAUCAAGUUUCAGAGUAUUCAGUGAUCACCUCUUUAAAUGCAAUUAUCCUUAUUAUAAGCUAAGCAGAAUAAUAAUUUAAUACCGUAAGUGAACUACCACAAAACCUUGAACCGCGAAAAUGGUCAACAGAGGAUUGAGCAUCA
B11: chr1:150192741:150192742:-_ENSG00000143401_ENST00000314136|hu_hu|motif|central (ssRNA)
RNA: GGGAGUUCUACAGUCCGACGAUCUUAAUUAUGGGCUAAAAAUGACUAAUACAGUAAGCUUGAAUUUAAAAAAUUAAGUCGGAAUAAAUUGCUAGGGAAUUCCACAAUGGGAGUCAAUGAAAAUUUUUCUCUACAUACAAUAUGCAACAGAGGAUUGAGCAUCA
B12: chr3:160150142:160150143:+_ENSG00000113810_ENST00000344722|hu_hu|motif|central (ssRNA)
RNA: GGGAGUUCUACAGUCCGACGAUCAAAACCUGCCAUAAAUUCAUUAAGCCUUUGUUUCCGAAGAUCUUCAUAUGCCUGUCGGAAACUGUCUCUUUCAUAAGUAAUUUUGUCCAAUUCUGCUACCCGUUGCAAAUACAAUUCUUCCAACAGAGGAUUGAGCAUCA
B13: chr1:150192741:150192742:-_ENSG00000143401_ENST00000314136|hu_hu|FALSE|FALSE (ssRNA)
RNA: B11 RNA with G80U, G81A
B14: chr1:109605286:109605287:-_ENSG00000197780_ENST00000461096|hu_mus|hu_hu_hu_mus_True|18_38 (ssRNA)
RNA: GGGAGUUCUACAGUCCGACGAUCAAGUUUCAGAGUAACAUUCAGUAACCUCUUUAAAUGCAAUUAUCCUUAUUAUAAGCUAAGCAGAAUAAUAAUUUAAUACAUAGAGUGAACUACCACAAAACCUUGAACCGCGAAAAUGGUCAACAGAGGAUUGAGCAUCA
B15: chr16:57198444:57198445:-_ENSMUSG00000022749_ENSMUST00000023431|mus_mus|motif|central (ssRNA)
RNA: GGGAGUUCUACAGUCCGACGAUCCCUAAAAGAAGCUGGCGUCUUACUACAGUAAUACUGAGCCAAAGAGAACAGGUCUUCGGUGUCUUCCAGAUUCAGGCUGGCCGGGGUACUUUCCAAAAAGCGGAUAACUUCUUCUUUGCUCAACAGAGGAUUGAGCAUCA
B16: chr22:36164377:36164378:-_ENSG00000100320_ENST00000405409|hu_hu|motif|central (ssRNA)
RNA: GGGAGUUCUACAGUCCGACGAUCACGGCCCUCUACCACGGUGCCGUGUAAUUUCUCCCUGGCCCUGUCUGCAUCAGCACGGUUCUCGAAAGUUACGAACCCGAAUCCCUUAGAGCCACGUUCAUUAAAGAUUAUUUCUACAUCCAACAGAGGAUUGAGCAUCA
B17: chr6:86333760:86333761:-_ENSG00000135316_ENST00000355238|hu_mus|hu_hu_hu_mus_True|98_108 (ssRNA)
RNA: GGGAGUUCUACAGUCCGACGAUCUUCUUCAAGAAUCUGUUCCUUGGUUUUACUCUUAGGAAUCGAGCCCACAAAAAGCCUAUUGUUGGCAACUGAGAUGCAGACACCAAUGUGCUUCCCGGAACGAAUUUCAUGAUUAUUAUACAACAGAGGAUUGAGCAUCA
B18: chr12:493273:493274:-_ENSG00000073614_ENST00000399788|hu_mus|hu_hu_hu_mus_False|58_108 (ssRNA)
RNA: GGGAGUUCUACAGUCCGACGAUCUUUUCUCUCUACCACAGGGAUCUUCAAUGUAGAUCCUUGAAGUUCCCAAAAUUUUGCUAGUUGAUCCAAGAAGUCCAAUCUUACUCUAGUCAUUGCCUCAAGUUCAUUCAGGCGCUGGACCAACAGAGGAUUGAGCAUCA
B19: chr2:117093540:117093541:+_ENSMUSG00000027349_ENSMUST00000028825|mus_hu|motif|central (ssRNA)
RNA: GGGAGUUCUACAGUCCGACGAUCCAUUGUAAUCGUUGUCUUGGGUGACAAAGCAUAACGCUUAGGCUGAUAAAUUCUUGCGGUAUCAUCUGUUUUUACCUUUGCUCUAUCAGACCAUCCAAAGGACUGUACAGUCACAUCUAACAACAGAGGAUUGAGCAUCA
B20: chr16:45382771:45382772:-_ENSMUSG00000022661_ENSMUST00000163230|mus_mus|mus_mus_mus_hu_True|28_58 (ssRNA)
RNA: GGGAGUUCUACAGUCCGACGAUCCUGGGUCAUGUUAUAAGACAAAUGGACAGGGAGGGCAUGCUUCUCAAAAAAUGUGAACUACUCUCUAAGACUAACAAUAUUUACUAAGUGCUAAAAAUAAGUUAAAUGAAUAAGUUAAGACAACAGAGGAUUGAGCAUCA
B21: chr16:45382771:45382772:-_ENSMUSG00000022661_ENSMUST00000163230|mus_mus|mus_mus_mus_hu_True|8_28 (ssRNA)
RNA: GGGAGUUCUACAGUCCGACGAUCCUGGGUCAUGUUAUAAGACAAAUGGACAGGGAGGGCAUGCUUCUCAAAAAAUGUGAGCUAUUGUCUAAGACUAACAAUAUUUACUAAGUGCUAAAAAUAAGUUUUAAAUGGACGUUAAGACAACAGAGGAUUGAGCAUCA
B22: chr16:45382771:45382772:-_ENSMUSG00000022661_ENSMUST00000163230|mus_mus|mus_mus_mus_hu_True|28_28 (ssRNA)
RNA: B20 RNA with A80G, C84U, C86G
B23: chr16:45382771:45382772:-_ENSMUSG00000022661_ENSMUST00000163230|mus_mus|mus_mus_mus_hu_True|1_28 (ssRNA)
RNA: B20 RNA with A80G, C84U, C86G, G137A, U138C, U139A, A140U, A141U, G142A, A143C
B24: chr16:45382771:45382772:-_ENSMUSG00000022661_ENSMUST00000163230|mus_mus|mus_mus_mus_hu_True|28_98 (ssRNA)
RNA: B20 RNA with A38G, A39G, A41C, A43C, A80G, C84U, C86G

For the experiment, the target named is T1, UNK ZnF1-3. The experiment in a line: nsRBNS (natural sequence RNA bind-n-seq); RBNS binding buffer (assumed for nsRBNS): 25 mM Tris pH 7.5, 150 mM KCl, 3 mM MgCl2, 0.01% Triton X-100, 500 ug/ml BSA, 20 U/ml SUPERase-In, 4 C; UNK is unkempt and MSI1 is Musashi-1; names of the RNAs are library labels; protein concentration not given here; high values mean tight binding.
Regarding B1, the binding signal was 1.1 enrichment R.
The figure for B2 is 0.719 enrichment R; for B3 it is 3.66 enrichment R; for B4 it is 1.08 enrichment R.
Under B5 stands 0.287 enrichment R; under B6, 0.638 enrichment R; under B7, 1.32 enrichment R.
Under B8 stands 1.22 enrichment R.
B9: the binding signal was 1.28 enrichment R.
The figure for B10 is 0.885 enrichment R; for B11 it is 6.83 enrichment R; for B12 it is 1.2 enrichment R.
Under B13 stands 4.88 enrichment R; under B14, 0.848 enrichment R; under B15, 1.25 enrichment R.
As to B16, the binding signal came out at 0.844 enrichment R.
B17: the binding signal was determined as 1.34 enrichment R.
Under B18 stands 0.801 enrichment R.
The figure for B19 is 0.494 enrichment R; for B20 it is 3.92 enrichment R.
Under B21 stands 5.08 enrichment R; under B22, 11.4 enrichment R; under B23, 3.32 enrichment R.
Regarding B24, the binding signal was found to be 8.35 enrichment R.

The record behind these values is paper PMC12136788.
